Reference: the supplement of paper PMC10849652
The full data set covers some 7,900 targets. This sample favours those with a hit. About 0.6% of all pairs of compound and target were hits. A number with no mark means an inactive call.

What was measured:
Experiment in all cases: log2 fold change, soluble protein after heating vs DMSO (PISA); higher = thermal stabilisation; K562 cells, 10 uM, 30 min; active = over 0.2 and 3.5 SD of the protein, either way, in both replicates (recomputed)
[1] = compound: COC1=CC=C(C=C1)CN2C=CC3=C2C=C(C=C3)C(=O)NO
Procedure, shortened: (§1)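 K562 cells at 2×10^6 cells/mL were treated with 10 μM compound for 30 min. Aliquots were heated for 3 min across 48°C-58°C, pooled, and extracted in PBS with 0.5% NP-40 at 4°C; soluble protein was the supernatant after 21,000xg for 90 min. Soluble protein was quantified by TMTpro 16plex LC-MS/MS with channel sums equalised, and reported as log2 fold change in thermal stability against DMSO controls, with values from duplicates.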

filanesib = compound: CON(C)C(=O)N1N=C(c2cc(F)ccc2F)S[C@@]1(CCCN)c1ccccc1 [filanesib]
Procedure, shortened: as §1

zotarolimus = compound: CO[C@H]1C[C@@H]2CC[C@@H](C)[C@@](O)(O2)C(=O)C(=O)N2CCCC[C@H]2C(=O)O[C@H]([C@H](C)C[C@@H]2CC[C@H](n3cnnn3)[C@H](OC)C2)CC(=O)[C@H](C)/C=C(\C)[C@@H](O)[C@@H](OC)C(=O)[C@H](C)C[C@H](C)/C=C/C=C/C=C/1C [zotarolimus]
Procedure, shortened: as §1

idasanutlin = compound: COc1cc(C(=O)O)ccc1NC(=O)[C@@H]1N[C@@H](CC(C)(C)C)[C@](C#N)(c2ccc(Cl)cc2F)[C@H]1c1cccc(Cl)c1F [idasanutlin]
Procedure, shortened: as §1

alisertib = compound: COc1cc(Nc2ncc3c(n2)-c2ccc(Cl)cc2C(c2c(F)cccc2OC)=NC3)ccc1C(=O)O [alisertib]
Procedure, shortened: as §1

[2] = compound: COc1cc2nc(-c3cc(F)ccc3O)nc(N[C@@H]3CNC[C@H]3C(C)(C)O)c2cc1OC
Procedure, shortened: as §1

gefitinib = compound: COc1cc2ncnc(Nc3ccc(F)c(Cl)c3)c2cc1OCCCN1CCOCC1 [gefitinib]
Procedure, shortened: as §1

[3] = compound: COc1cccc2cc(-c3nc([C@H]4CC[C@H](C(=O)O)CC4)n4ncnc(N)c34)[nH]c12
Procedure, shortened: as §1

lapatinib = compound: CS(=O)(=O)CCNCc1ccc(-c2ccc3ncnc(Nc4ccc(OCc5cccc(F)c5)c(Cl)c4)c3c2)o1 [lapatinib]
Procedure, shortened: as §1

pictilisib = compound: CS(=O)(=O)N1CCN(Cc2cc3nc(-c4cccc5[nH]ncc45)nc(N4CCOCC4)c3s2)CC1 [pictilisib]
Procedure, shortened: as §1

[4] = compound: CS(=O)(=O)c1ccc(-c2cnc(N)c(C(=O)Nc3ccccc3)n2)cc1
Procedure, shortened: as §1

crizotinib = compound: C[C@@H](Oc1cc(-c2cnn(C3CCNCC3)c2)cnc1N)c1c(Cl)ccc(F)c1Cl [crizotinib]
Procedure, shortened: as §1

[5] = compound: C[C@@H]1COCCN1C2=NC(=NC(=C2)C3(CC3)S(=O)(=O)C)C4=C5C=CNC5=CC=C4
Procedure, shortened: as §1

[6] = compound: C[C@H](C1=CC=C(C=C1)C(=O)NC2=C3C=CNC3=NC=C2)N
Procedure, shortened: as §1

duvelisib = compound: C[C@H](Nc1ncnc2nc[nH]c12)c1cc2cccc(Cl)c2c(=O)n1-c1ccccc1 [duvelisib]
Procedure, shortened: as §1

gandotinib = compound: Cc1cc(Nc2cc(CN3CCOCC3)c3nc(C)c(Cc4ccc(Cl)cc4F)n3n2)n[nH]1 [gandotinib]
Procedure, shortened: as §1

tozasertib = compound: Cc1cc(Nc2cc(N3CCN(C)CC3)nc(Sc3ccc(NC(=O)C4CC4)cc3)n2)n[nH]1 [tozasertib]
Procedure, shortened: as §1

[7] = compound: Cc1cc(SCc2sc(-c3ccc(C(F)(F)F)cc3)nc2C)ccc1OCC(=O)O
Procedure, shortened: as §1

doramapimod = compound: Cc1ccc(-n2nc(C(C)(C)C)cc2NC(=O)Nc2ccc(OCCN3CCOCC3)c3ccccc23)cc1 [doramapimod]
Procedure, shortened: as §1

ispinesib = compound: Cc1ccc(C(=O)N(CCCN)[C@@H](c2nc3cc(Cl)ccc3c(=O)n2Cc2ccccc2)C(C)C)cc1 [ispinesib]
Procedure, shortened: as §1

Sequence of UniProt P46527 (P46527 whole entry, looked up): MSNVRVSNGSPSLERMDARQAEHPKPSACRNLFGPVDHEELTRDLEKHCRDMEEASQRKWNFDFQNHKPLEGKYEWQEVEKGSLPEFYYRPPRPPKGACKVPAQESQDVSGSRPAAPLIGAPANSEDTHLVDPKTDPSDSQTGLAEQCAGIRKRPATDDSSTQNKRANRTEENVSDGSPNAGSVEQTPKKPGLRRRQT
Sequence of UniProt Q6NZI2 (Q6NZI2 whole entry, looked up): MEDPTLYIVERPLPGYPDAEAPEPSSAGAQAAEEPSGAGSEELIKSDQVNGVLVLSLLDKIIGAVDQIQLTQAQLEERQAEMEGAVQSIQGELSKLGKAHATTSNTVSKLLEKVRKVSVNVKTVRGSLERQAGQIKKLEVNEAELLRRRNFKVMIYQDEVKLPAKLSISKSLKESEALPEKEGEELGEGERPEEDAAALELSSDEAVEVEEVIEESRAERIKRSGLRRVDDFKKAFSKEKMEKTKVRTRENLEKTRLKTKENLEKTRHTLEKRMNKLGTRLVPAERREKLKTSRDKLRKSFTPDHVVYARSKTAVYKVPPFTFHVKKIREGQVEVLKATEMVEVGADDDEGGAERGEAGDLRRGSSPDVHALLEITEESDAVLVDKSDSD
Sequence of UniProt P42575 (P42575 whole entry, looked up): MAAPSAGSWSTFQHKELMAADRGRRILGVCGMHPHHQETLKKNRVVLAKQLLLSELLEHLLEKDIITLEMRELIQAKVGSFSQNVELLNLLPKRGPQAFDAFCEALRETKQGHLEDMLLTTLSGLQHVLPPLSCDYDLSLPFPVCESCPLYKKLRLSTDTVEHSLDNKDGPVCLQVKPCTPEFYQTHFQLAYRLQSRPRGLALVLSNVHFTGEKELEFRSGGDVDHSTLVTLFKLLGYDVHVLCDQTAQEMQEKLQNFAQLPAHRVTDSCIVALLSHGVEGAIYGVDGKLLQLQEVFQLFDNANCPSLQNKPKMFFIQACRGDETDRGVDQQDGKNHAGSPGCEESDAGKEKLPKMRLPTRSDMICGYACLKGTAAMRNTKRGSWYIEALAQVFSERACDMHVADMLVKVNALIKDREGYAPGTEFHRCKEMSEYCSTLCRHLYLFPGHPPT
Sequence of UniProt P51798 (P51798 whole entry, looked up): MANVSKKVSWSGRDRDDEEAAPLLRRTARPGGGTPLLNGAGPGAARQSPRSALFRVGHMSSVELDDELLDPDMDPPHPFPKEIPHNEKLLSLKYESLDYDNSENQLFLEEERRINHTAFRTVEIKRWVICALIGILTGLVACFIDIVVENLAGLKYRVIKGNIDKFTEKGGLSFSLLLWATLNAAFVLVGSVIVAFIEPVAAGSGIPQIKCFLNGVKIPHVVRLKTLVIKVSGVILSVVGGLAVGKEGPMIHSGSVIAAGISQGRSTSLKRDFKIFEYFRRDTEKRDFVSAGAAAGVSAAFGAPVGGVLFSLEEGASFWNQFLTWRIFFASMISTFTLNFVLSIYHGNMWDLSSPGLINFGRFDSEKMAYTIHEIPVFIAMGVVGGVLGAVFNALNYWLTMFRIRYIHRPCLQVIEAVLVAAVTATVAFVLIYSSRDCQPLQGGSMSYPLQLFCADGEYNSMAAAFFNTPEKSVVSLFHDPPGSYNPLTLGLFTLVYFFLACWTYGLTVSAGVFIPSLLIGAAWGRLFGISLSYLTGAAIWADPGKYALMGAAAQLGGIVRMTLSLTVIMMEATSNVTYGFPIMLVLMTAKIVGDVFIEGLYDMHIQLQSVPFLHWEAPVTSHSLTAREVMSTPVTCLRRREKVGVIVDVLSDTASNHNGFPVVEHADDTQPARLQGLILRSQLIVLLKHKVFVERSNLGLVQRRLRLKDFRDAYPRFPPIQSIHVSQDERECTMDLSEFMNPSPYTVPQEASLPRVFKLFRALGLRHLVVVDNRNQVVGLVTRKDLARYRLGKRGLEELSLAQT
Sequence of UniProt O15182 (O15182 whole entry, looked up): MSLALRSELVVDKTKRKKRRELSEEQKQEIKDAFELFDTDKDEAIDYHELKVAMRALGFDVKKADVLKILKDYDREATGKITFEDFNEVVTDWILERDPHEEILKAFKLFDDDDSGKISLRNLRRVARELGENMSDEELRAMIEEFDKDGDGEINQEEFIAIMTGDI
Sequence of UniProt P20674 (P20674 whole entry, looked up): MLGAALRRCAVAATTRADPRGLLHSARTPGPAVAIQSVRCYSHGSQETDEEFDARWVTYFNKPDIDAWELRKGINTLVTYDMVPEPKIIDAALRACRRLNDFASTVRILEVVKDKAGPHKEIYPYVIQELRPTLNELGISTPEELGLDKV
Sequence of UniProt P50750 (P50750 whole entry, looked up): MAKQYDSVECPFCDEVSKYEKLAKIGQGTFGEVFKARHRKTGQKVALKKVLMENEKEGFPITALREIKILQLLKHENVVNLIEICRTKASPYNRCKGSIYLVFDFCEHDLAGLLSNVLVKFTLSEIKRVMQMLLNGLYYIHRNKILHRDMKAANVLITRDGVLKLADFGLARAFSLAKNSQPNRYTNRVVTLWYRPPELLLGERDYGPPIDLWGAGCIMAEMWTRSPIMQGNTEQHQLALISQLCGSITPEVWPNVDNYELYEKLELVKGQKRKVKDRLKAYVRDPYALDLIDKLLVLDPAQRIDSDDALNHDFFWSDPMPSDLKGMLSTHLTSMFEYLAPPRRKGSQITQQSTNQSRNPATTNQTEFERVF
Sequence of UniProt P51790 (P51790 whole entry, looked up): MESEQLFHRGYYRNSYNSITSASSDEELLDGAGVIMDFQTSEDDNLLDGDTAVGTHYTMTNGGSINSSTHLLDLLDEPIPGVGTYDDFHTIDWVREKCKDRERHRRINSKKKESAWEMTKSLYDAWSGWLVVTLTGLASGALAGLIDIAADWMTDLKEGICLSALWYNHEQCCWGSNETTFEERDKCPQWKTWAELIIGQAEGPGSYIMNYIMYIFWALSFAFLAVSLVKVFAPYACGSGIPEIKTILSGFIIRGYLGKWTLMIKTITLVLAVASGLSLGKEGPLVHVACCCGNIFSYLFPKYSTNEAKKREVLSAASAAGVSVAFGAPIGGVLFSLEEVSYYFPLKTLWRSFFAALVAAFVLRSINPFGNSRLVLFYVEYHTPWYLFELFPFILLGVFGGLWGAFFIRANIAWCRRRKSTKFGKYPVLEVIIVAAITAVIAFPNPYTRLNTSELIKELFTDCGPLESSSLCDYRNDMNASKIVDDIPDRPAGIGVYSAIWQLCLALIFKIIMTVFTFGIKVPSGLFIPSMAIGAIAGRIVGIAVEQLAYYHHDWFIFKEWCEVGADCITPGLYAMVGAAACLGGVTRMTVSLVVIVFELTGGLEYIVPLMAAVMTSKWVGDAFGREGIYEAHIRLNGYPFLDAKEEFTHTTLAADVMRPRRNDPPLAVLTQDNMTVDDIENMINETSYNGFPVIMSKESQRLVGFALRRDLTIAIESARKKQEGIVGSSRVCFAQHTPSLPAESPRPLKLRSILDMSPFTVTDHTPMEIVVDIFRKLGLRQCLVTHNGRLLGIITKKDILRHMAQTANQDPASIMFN
Sequence of UniProt Q96KP4 (Q96KP4 whole entry, looked up): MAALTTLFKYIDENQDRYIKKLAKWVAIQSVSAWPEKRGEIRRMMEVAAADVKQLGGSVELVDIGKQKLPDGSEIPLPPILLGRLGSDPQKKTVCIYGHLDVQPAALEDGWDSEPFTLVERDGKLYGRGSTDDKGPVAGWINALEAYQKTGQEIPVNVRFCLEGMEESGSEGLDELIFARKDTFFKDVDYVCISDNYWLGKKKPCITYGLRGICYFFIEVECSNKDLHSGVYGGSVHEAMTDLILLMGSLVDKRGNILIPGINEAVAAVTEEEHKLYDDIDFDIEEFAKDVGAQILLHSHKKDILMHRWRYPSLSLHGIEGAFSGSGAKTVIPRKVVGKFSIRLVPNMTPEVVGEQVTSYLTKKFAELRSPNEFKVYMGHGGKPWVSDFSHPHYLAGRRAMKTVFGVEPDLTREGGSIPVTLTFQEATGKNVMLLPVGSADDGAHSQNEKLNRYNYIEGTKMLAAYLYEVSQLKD
Sequence of UniProt O15234 (O15234 whole entry, looked up): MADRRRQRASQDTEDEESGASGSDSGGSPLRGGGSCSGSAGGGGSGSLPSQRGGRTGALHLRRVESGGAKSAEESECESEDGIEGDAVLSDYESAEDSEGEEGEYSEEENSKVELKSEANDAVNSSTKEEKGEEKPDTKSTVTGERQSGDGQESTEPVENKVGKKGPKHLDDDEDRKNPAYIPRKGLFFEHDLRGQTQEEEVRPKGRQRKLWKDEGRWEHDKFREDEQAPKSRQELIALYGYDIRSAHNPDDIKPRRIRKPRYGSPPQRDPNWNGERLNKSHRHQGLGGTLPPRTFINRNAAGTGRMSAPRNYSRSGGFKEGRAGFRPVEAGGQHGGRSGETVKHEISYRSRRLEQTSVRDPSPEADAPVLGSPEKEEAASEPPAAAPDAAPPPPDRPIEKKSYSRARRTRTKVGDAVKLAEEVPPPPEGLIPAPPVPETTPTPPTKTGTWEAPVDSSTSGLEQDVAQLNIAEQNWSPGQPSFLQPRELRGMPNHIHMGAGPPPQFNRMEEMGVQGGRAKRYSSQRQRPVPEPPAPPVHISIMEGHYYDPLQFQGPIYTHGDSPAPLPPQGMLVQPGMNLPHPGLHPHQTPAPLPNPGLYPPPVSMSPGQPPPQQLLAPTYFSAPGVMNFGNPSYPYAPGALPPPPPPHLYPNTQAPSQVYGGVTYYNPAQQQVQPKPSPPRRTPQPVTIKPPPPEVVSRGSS
Sequence of UniProt Q9Y6H1 (Q9Y6H1 whole entry, looked up): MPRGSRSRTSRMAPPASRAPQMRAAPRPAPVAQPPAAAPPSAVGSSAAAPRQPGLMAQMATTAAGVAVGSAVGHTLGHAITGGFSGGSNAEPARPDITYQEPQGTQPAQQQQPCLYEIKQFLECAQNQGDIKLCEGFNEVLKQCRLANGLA
Sequence of UniProt Q9H444 (Q9H444 whole entry, looked up): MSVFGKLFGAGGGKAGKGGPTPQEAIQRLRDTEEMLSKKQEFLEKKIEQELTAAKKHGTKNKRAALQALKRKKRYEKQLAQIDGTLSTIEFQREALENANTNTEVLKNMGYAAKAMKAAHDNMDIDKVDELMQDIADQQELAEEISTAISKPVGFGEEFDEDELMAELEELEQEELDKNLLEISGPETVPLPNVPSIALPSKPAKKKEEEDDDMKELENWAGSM

| Target | log2 fold change [1] | log2 fold change (filanesib) | log2 fold change (zotarolimus) | log2 fold change (idasanutlin) | log2 fold change (alisertib) | log2 fold change [2] | log2 fold change (gefitinib) | log2 fold change [3] | log2 fold change (lapatinib) | log2 fold change (pictilisib) | log2 fold change [4] | log2 fold change (crizotinib) | log2 fold change [5] | log2 fold change [6] | log2 fold change (duvelisib) | log2 fold change (gandotinib) | log2 fold change (tozasertib) | log2 fold change [7] | log2 fold change (doramapimod) | log2 fold change (ispinesib) |
| --- | --- | --- | --- | --- | --- | --- | --- | --- | --- | --- | --- | --- | --- | --- | --- | --- | --- | --- | --- | --- |
| CETN3 (UniProt O15182) | -0.211 | -0.026 | 0.041 | 0.068 | -0.058 | 0.161 | -0.001 | 0.072 | -0.175 | 0.061 | -0.018 | 0.014 | -0.084 | -0.071 | 0.057 | 0.094 | 0.037 | -0.094 | -0.018 | 0 |
| CNDP2 (UniProt Q96KP4) | -0.171 | -0.145 | 0.041 | -0.024 | -0.049 | -0.001 | -0.008 | 0.027 | 0.017 | 0.021 | 0.03 | -0.061 | 0.102 | -0.067 | 0.02 | 0.072 | -0.02 | 0.015 | 0.018 | -0.099 |
| CASP2 (UniProt P42575) | 0.122 | -0.02 | 0.047 | -0.067 | -0.019 | -0.245 | -0.082 | 0.072 | -0.323 (active) | 0.069 | 0.004 | -0.062 | 0.023 | -0.002 | 0.061 | -0.071 | 0.083 | 0.05 | 0.077 | 0.039 |
| CHCHD2 (UniProt Q9Y6H1) | 0.101 | 0.026 | -0.024 | -0.457 (active) | 0.053 | -0.002 | -0.028 | -0.155 | -0.024 | 0.031 | 0 | 0.161 | -0.017 | -0.075 | 0.097 | -0.107 | 0.059 | -0.016 | -0.037 | 0.066 |
| CDK9 isoform 2 (UniProt P50750) | -0.103 | 0.154 | 0.015 | 0.114 | -0.093 | -0.182 | -0.031 | -0.067 | -0.055 | 0.014 | -0.017 | -0.103 | -0.075 | 0.189 | -0.076 | -0.054 | -0.031 | 0.03 | 0.066 | -0.013 |
| CAVIN1 (UniProt Q6NZI2) | -0.012 | 0.109 | 0 | 0.15 | -0.098 | -0.107 | -0.1 | -0.159 | 0.089 | -0.094 | -0.023 | -0.046 | -0.34 | 0.174 | -0.131 | 0.145 | 0.058 | 0.06 | 0.135 | 0.067 |
| COMMD2 (UniProt Q86X83) | -0.039 | 0.058 | 0.124 | -0.058 | -0.126 | 0.076 | 0.018 | 0.001 | 0.02 | 0.007 | -0.048 | -0.13 | 0.102 | 0.037 | 0.097 | -0.029 | 0.082 | -0.018 | -0.012 | 0.014 |
| CCAR1 (UniProt Q8IX12) | 0.018 | -0.105 | 0.011 | -0.041 | -0.056 | -0.02 | 0.027 | 0.014 | 0.003 | -0.072 | 0.004 | -0.238 | 0.034 | -0.016 | 0.012 | -0.263 (active) | -0.063 | 0.067 | -0.03 | -0.102 |
| CHMP4B (UniProt Q9H444) | -0.101 | -0.106 | -0.015 | 0.034 | -0.036 | 0.044 | -0.005 | 0.08 | -0.09 | -0.094 | -0.067 | -0.036 | -0.011 | -0.022 | -0.004 | -0.075 | -0.037 | -0.014 | 0.005 | -0.008 |
| CASC3 (UniProt O15234) | 0 | 0.17 | -0.105 | 0.038 | -0.051 | 0.16 | 0 | -0.105 | -0.077 | -0.066 | -0.228 | 0.537 (active) | -0.412 (active) | 0.243 | 0.065 | 0.484 (active) | -0.088 | -0.067 | -0.025 | -0.094 |
| CLCN3 (UniProt P51790) | -0.158 | -0.12 | -0.099 | -0.095 | -0.016 | 0.031 | 0.045 | 0.058 | -0.06 | – | -0.05 | -0.191 | 0.012 | -0.003 | 0.046 | -0.062 | 0.04 | -0.006 | -0.03 | -0.549 (active) |
| COX5A (UniProt P20674) | -0.1 | 0.015 | 0.054 | -0.012 | -0.13 | -0.092 | 0.067 | 0.084 | -0.108 | 0.108 | -0.011 | 0.245 | 0.109 | -0.092 | 0.249 | 0.12 | 0.029 | 0.011 | -0.039 | 0.411 (active) |
| CLPTM1L (UniProt Q96KA5) | -0.053 | -0.114 | -0.095 | -0.141 | -0.032 | -0.08 | -0.007 | 0.065 | -0.02 | – | 0.036 | -0.08 | 0.025 | -0.013 | 0.047 | -0.268 (active) | 0.012 | 0 | -0.012 | -0.326 (active) |
| CDKN1B (UniProt P46527) | 0.085 | -0.02 | -0.007 | -0.033 | 0.068 | 0.104 | 0.124 | -0.076 | -0.03 | -0.02 | -0.017 | -0.018 | -0.295 | -0.065 | 0.059 | 0.077 | – | -0.06 | -0.071 | -0.01 |
| CLCN7 (UniProt P51798) | 0.112 | -0.294 (active) | 0.008 | -0.006 | -0.084 | -0.077 | -0.144 | 0.023 | -0.011 | – | -0.037 | -0.814 (active) | 0.018 | -0.091 | -0.089 | -0.193 | -0.031 | 0.028 | -0.008 | -0.952 (active) |
| CLPX (UniProt O76031) | 0.077 | -0.07 | -0.052 | -0.007 | -0.026 | -0.017 | 0.019 | 0.021 | 0.014 | – | 0.061 | 0.291 (active) | 0.027 | 0.004 | 0.004 | 0.003 | -0.012 | -0.05 | -0.002 | 0.018 |
